{
  "source": "PubChem BioAssay (EPA / NIEHS)",
  "key": {"[1]": {"target": "human Thromboxane A2 Receptor (TXA2), TBXA2R (gene 6915) (UniProt P21731)", "sequence (P21731 whole entry, looked up)": "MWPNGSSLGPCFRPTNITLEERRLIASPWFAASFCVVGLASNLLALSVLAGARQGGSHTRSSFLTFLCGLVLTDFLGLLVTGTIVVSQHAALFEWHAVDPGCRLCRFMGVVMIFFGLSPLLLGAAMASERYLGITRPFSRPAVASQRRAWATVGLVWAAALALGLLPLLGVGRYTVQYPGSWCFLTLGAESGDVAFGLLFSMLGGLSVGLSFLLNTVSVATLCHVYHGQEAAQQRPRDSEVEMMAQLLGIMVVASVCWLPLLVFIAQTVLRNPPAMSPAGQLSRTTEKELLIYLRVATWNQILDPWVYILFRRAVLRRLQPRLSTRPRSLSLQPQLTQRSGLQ", "test": "NVS_GPCR_hTXA2: NovaScreen (NVS) G Protein-Coupled Receptor Assay for human Thromboxane A2 Receptor (TXA2) (AID 2283282);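 further: actives reduce bound radioligand signal relative to DMSO baseline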", "procedure,_shortened": "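Cell-free radioligand binding with human platelet-derived receptor; 1 h after dosing, filter-based scintillation counting, loss of signal vs DMSO. Primary screen in duplicate at 25 uM.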"}, "[2]": {"target": "rat Adrenergic, Alpha 1, Non-selective Receptor (Adra1), Adra1a (gene 29412) (UniProt P43140)", "sequence (P43140 whole entry, looked up)": "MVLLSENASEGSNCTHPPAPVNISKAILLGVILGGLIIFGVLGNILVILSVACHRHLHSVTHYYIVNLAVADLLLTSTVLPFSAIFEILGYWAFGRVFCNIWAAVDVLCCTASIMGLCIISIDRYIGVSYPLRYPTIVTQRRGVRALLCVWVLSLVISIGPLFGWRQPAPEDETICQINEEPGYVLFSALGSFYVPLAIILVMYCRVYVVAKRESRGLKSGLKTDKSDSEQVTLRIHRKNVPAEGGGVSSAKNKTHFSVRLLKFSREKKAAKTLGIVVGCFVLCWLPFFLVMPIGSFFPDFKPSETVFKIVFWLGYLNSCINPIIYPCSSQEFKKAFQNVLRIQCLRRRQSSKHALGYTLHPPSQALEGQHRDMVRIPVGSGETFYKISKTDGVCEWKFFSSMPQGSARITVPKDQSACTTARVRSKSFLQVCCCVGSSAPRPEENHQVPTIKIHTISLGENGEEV", "test": "NVS_GPCR_rAdra1_NonSelective: NovaScreen (NVS) G Protein-Coupled Receptor Assay for rat Adrenergic, Alpha 1, Non-selective Receptor (Adra1) (AID 2283289)", "procedure,_shortened": "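Rat forebrain membranes; radioligand displacement read by filter-based scintillation counting 1 h after dosing. Primary screen in duplicate at 25 uM; hits (e.g. ≥30% inhibition) rerun as concentration–response to 50 uM max. Fitted versus DMSO.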"}, "[3]": {"target": "human Neurotensin Receptor (NTS), NTSR1 (gene 4923) (UniProt P30989)", "test": "NVS_GPCR_hNTS: NovaScreen (NVS) G Protein-Coupled Receptor Assay for human Neurotensin Receptor (NTS) (AID 2283279)", "procedure,_shortened": "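Radioligand displacement on human NTSR1 protein from CHO cells, cell-free, 1 h, filter-based scintillation counting. Primary screen at 25 uM in duplicate; hits rerun in concentration-response up to 50 uM.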"}, "[4]": {"test_system": "rabbit Platelet Activating Factor Receptor (PAF), gene 100354046", "test": "NVS_GPCR_rabPAF: NovaScreen (NVS) G Protein-Coupled Receptor Assay for rabbit Platelet Activating Factor Receptor (PAF) (AID 2283287)", "procedure,_shortened": "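Rabbit platelet membrane preparation; radioligand displacement read by filter-based scintillation counting 1 h after dosing, loss of signal versus DMSO. Primary screen in duplicate at 25 uM, actives followed up in concentration series.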"}, "[5]": {"target": "D(1A) dopamine receptor (Homo sapiens) (UniProt P21728)", "sequence (P21728 whole entry, looked up)": "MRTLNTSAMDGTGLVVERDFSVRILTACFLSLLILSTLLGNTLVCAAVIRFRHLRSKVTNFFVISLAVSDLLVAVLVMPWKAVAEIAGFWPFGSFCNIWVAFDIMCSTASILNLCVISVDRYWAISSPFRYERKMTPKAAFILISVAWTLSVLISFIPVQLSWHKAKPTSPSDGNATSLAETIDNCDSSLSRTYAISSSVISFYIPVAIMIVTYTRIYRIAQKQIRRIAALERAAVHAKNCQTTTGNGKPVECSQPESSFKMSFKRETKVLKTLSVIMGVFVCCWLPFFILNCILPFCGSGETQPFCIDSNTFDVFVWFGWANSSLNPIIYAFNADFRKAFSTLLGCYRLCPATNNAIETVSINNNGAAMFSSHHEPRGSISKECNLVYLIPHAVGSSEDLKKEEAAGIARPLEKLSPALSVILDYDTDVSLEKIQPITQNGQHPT", "test": "NVS_GPCR_hDRD1: NovaScreen (NVS) G Protein-Coupled Receptor Assay for human Dopamine Receptor D1 (DRD1) (AID 2283269)", "procedure,_shortened": "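Cell-free competition with radioligand, filter-trapped and scintillation-counted 1 h post-dose, using HEK293-derived human D1 preparation. Duplicate single-point testing at 25 uM first, then concentration series for actives; DMSO served as baseline, loss-of-signal scored.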"}, "[6]": {"target": "human Opioid Receptor Delta 1 (Opiate D1), OPRD1 (gene 4985) (UniProt P41143)", "test": "NVS_GPCR_hOpiate_D1: NovaScreen (NVS) G Protein-Coupled Receptor Assay for human Opioid Receptor Delta 1 (Opiate D1) (AID 2283280)", "procedure,_shortened": "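Radioligand displacement on membranes from CHO cells expressing the receptor, read by filter scintillation counting 1 h after dosing. Duplicate single-point screen at 25 uM, then concentration series for actives; loss of signal versus DMSO.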"}, "[7]": {"target": "human Opioid Receptor Mu (Opiate Mu), OPRM1 (gene 4988) (UniProt P35372)", "sequence (P35372 whole entry, looked up)": "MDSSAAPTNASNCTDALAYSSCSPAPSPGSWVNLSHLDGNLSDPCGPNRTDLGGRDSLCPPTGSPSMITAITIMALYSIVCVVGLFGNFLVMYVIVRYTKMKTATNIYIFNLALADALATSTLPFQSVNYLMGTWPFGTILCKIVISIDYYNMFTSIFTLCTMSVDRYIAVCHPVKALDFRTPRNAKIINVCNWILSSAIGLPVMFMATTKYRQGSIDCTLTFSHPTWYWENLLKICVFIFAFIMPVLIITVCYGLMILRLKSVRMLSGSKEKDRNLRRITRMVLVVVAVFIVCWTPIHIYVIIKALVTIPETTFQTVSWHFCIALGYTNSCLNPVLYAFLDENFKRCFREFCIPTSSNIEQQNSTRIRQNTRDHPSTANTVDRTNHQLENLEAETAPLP", "test": "NVS_GPCR_hOpiate_mu: NovaScreen (NVS) G Protein-Coupled Receptor Assay for human Opioid Receptor Mu (Opiate Mu) (AID 2283290);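 further: hits lower bound tracer signal versus DMSO meaning displacement of the ligand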", "procedure,_shortened": "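Primary screen in duplicate at 25 uM, with actives followed in concentration series. CHO-derived receptor membranes, cell-free; bound radioligand read by scintillation counting after filtration at 2.5 h, decrease scored against DMSO.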"}, "[8]": {"target": "human Histamine 1 Receptor (H1), HRH1 (gene 3269) (UniProt P35367)", "sequence (P35367 whole entry, looked up)": "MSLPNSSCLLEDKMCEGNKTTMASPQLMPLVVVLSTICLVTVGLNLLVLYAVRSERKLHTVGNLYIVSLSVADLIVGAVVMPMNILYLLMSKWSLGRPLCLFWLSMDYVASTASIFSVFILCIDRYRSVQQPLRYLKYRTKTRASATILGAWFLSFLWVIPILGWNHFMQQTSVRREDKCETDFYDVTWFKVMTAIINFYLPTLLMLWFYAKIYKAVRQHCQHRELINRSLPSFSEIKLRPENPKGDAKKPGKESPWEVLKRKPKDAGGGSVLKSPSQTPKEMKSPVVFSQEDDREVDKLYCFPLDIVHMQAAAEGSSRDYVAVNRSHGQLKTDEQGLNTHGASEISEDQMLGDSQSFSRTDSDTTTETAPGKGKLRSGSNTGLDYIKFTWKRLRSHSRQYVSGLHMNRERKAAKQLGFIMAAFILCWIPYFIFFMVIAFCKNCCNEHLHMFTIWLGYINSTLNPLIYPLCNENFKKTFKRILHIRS", "test": "NVS_GPCR_hH1: NovaScreen (NVS) G Protein-Coupled Receptor Assay for human Histamine 1 Receptor (H1) (AID 2283268)", "procedure,_shortened": "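Cell-free radioligand displacement at human H1 receptor, 1 h, filter scintillation counting; primary screen 25 uM in duplicate, hits in concentration series; loss of binding fitted vs DMSO.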"}, "[9]": {"target": "Muscarinic acetylcholine receptor M1 (Homo sapiens) (UniProt P11229)", "sequence (P11229 whole entry, looked up)": "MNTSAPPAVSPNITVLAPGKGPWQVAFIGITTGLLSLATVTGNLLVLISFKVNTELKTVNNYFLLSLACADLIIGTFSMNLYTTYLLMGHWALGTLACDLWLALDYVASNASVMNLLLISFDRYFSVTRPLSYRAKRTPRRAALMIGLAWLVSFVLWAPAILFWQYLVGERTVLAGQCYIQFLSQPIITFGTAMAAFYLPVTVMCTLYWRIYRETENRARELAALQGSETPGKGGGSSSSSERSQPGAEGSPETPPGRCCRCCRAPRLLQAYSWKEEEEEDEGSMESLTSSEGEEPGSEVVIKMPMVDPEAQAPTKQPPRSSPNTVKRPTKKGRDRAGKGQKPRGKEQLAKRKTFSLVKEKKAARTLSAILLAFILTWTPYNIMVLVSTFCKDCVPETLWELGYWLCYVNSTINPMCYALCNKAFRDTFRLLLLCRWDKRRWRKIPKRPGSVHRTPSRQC", "test": "NVS_GPCR_hM1: NovaScreen (NVS) G Protein-Coupled Receptor Assay for human Muscarinic, M1 Receptor (AID 2283270)", "procedure,_shortened": "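Cell-free radioligand displacement using membrane protein extracted from CHO cells, read by filter-based scintillation counting 1 h after dosing. Loss of bound signal fitted versus DMSO; primary screen single concentration 25 uM in duplicate, actives followed by concentration series.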"}, "[10]": {"target": "Muscarinic acetylcholine receptor M3 (Homo sapiens) (UniProt P20309)", "sequence (P20309 whole entry, looked up)": "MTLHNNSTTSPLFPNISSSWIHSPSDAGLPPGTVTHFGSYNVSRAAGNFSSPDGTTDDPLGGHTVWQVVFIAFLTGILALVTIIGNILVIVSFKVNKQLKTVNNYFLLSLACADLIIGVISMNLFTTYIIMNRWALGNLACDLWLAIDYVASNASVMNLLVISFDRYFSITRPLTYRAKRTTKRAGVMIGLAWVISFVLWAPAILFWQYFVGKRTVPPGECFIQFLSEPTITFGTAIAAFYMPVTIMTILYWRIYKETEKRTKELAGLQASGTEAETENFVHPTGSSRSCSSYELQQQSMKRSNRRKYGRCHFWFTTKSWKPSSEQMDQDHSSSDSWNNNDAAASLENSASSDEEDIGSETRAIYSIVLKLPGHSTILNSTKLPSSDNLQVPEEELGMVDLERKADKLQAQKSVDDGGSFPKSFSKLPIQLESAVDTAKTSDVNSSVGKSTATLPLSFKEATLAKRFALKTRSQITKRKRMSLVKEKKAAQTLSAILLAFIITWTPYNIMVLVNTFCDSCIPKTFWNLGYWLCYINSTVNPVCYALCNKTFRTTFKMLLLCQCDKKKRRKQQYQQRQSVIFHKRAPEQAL", "test": "NVS_GPCR_hM3: NovaScreen (NVS) G Protein-Coupled Receptor Assay for human Muscarinic, M3 Receptor (AID 2283272)", "procedure,_shortened": "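Radioligand displacement binding on human M3 receptor in CHO-derived membranes, 1 h incubation, filter-based scintillation counting. Primary screen in duplicate at 25 uM; actives followed up in concentration series; loss of signal versus DMSO.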"}, "[11]": {"target": "Muscarinic acetylcholine receptor M2 (Homo sapiens) (UniProt P08172)", "sequence (P08172 whole entry, looked up)": "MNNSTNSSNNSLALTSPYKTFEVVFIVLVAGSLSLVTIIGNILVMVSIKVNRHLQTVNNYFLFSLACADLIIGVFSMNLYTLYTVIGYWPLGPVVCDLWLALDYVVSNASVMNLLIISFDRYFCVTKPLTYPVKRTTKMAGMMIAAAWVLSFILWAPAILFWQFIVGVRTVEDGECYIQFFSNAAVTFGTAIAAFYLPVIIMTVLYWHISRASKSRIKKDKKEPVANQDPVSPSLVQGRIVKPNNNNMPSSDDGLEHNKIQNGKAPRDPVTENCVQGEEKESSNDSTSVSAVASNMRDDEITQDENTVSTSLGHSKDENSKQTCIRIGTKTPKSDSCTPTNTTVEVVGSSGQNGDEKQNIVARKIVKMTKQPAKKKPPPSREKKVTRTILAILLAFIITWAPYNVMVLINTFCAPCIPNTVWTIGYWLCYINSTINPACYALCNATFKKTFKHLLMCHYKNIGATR", "test": "NVS_GPCR_hM2: NovaScreen (NVS) G Protein-Coupled Receptor Assay for human Muscarinic, M2 Receptor (AID 2283273)", "procedure,_shortened": "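CHO membrane prep, radioligand + test compound, 1 h; filtration, scintillation count. Screen 25 uM duplicate → conc. series for actives. Readout: decrease in binding vs DMSO control.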"}, "[12]": {"target": "human Neuropeptide Receptor Y1 (NPY1), NPY1R (gene 4886) (UniProt P25929)", "sequence (P25929 whole entry, looked up)": "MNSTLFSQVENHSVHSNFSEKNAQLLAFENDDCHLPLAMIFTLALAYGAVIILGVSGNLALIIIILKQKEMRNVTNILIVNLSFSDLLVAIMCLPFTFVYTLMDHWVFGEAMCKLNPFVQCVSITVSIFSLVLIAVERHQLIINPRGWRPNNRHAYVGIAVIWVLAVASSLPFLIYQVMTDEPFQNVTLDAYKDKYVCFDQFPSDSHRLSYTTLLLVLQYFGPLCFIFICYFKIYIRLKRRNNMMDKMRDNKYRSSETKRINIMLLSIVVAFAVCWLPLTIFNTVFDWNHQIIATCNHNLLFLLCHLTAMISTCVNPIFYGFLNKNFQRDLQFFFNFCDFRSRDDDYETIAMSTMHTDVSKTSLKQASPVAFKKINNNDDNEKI", "test": "NVS_GPCR_hNPY1: NovaScreen (NVS) G Protein-Coupled Receptor Assay for human Neuropeptide Receptor Y1 (NPY1) (AID 2283276)", "procedure,_shortened": "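Cell-free radioligand binding using receptor extracted from SK-N-MC cells, 1 h incubation, filter-based scintillation counting. Primary screen single concentration 25 uM in duplicate; actives followed in concentration series. Loss of bound signal scored versus DMSO.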"}, "[13]": {"target": "human Leukotriene B4 Receptor 1 (LTB4-BLT1), LTB4R (gene 1241) (UniProt Q15722)", "test": "NVS_GPCR_hLTB4_BLT1: NovaScreen (NVS) G Protein-Coupled Receptor Assay for human Leukotriene B4 Receptor 1 (LTB4-BLT1) (AID 2283271)", "procedure,_shortened": "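Radioligand displacement binding on receptor extracted from human neutrophils, cell-free, 1 h after dosing; filter-based scintillation counting. Primary screen in duplicate at 25 uM, actives retested in concentration-response up to 50 uM; loss of signal versus DMSO.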"}, "[14]": {"target": "rat Serotonin, 5-Hydroxytryptamine Receptor 1 (5HT1), Non-Selective Binding, Htr1a (gene 24473) (UniProt P19327)", "test": "NVS_GPCR_r5HT1_NonSelective: NovaScreen (NVS) G Protein-Coupled Receptor Assay for rat Serotonin, 5-Hydroxytryptamine Receptor 1 (5HT1), Non-Selective Binding (AID 2283286)", "procedure,_shortened": "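Rat cortical membranes, radioligand displacement, 1 h incubation, read by filter scintillation. Primary screen in duplicate at 25 uM. Hits (e.g. ≥30% inhibition) went to concentration-response up to 50 uM, fitted as loss of binding versus DMSO.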"}, "[15]": {"target": "mouse Cholecystokinin, CCK1 Receptor (CCKA), Cckar (gene 12425) (UniProt O08786)", "sequence (O08786 whole entry, looked up)": "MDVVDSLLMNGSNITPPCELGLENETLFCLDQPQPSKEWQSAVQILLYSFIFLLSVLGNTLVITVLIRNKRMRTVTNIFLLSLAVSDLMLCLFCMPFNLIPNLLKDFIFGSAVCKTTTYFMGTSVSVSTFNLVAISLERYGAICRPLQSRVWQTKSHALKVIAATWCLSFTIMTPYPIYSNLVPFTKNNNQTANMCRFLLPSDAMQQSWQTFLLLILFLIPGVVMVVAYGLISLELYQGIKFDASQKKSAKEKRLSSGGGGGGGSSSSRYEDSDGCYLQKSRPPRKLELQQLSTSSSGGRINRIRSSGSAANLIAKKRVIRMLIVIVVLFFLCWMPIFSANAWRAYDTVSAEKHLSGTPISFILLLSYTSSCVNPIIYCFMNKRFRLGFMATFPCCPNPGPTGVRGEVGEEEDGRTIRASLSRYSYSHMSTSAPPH", "test": "NVS_GPCR_mCCKAPeripheral: NovaScreen (NVS) G Protein-Coupled Receptor Assay for mouse Cholecystokinin, CCK1 Receptor (CCKA) (AID 2283285)", "procedure,_shortened": "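Radioligand competitive displacement on mouse pancreatic membranes, 2 h incubation; filter-based scintillation counting, loss of signal versus DMSO. Single-concentration screen at 25 uM in duplicate, actives retested in concentration-response up to 50 uM.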"}, "[16]": {"target": "human Vasopressin 1A Receptor (V1A), AVPR1A (gene 552) (UniProt P37288)", "sequence (P37288 whole entry, looked up)": "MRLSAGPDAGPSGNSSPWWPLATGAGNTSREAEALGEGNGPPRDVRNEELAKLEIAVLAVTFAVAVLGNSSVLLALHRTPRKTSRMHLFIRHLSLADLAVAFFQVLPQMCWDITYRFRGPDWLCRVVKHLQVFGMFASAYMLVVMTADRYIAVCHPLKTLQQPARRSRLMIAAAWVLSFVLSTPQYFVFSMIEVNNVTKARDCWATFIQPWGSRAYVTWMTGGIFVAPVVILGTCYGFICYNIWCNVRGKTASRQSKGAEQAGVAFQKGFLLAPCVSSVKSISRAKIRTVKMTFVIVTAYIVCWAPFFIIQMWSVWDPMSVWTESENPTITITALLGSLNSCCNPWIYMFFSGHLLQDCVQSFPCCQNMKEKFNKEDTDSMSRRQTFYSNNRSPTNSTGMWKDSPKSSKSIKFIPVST", "test": "NVS_GPCR_hV1A: NovaScreen (NVS) G Protein-Coupled Receptor Assay for human Vasopressin 1A Receptor (V1A) (AID 2283284)", "procedure,_shortened": "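Cell-free radioligand displacement on human platelet preparations, 1.5 h incubation, filter-based scintillation counting. Chemicals first tested in duplicate at 25 uM; actives then run in concentration-response up to 50 uM, loss of signal fitted against DMSO.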"}},
  "note": "Inconclusive results are not listed. Calls of active or inactive are those of the source. How the source made its calls: active means hit-call score of the fitted dose curve at least 0.9, where 1 is the maximum; inconclusive means response in the unintended direction; inactive means score below 0.9.",
  "data": [
    {"smiles": "Cc1c(-c2cccnc2)c2ccccc2n1CCCCC(=O)O", "values": [
      {"measurement": "AC50", "setting": "[1]", "result": "5.82 µM (active)"}
    ]},
    {"smiles": "CC[C@H]1OC(=O)[C@H](C)[C@@H](O[C@H]2C[C@@](C)(OC)[C@@H](O)[C@H](C)O2)[C@H](C)[C@@H](O[C@@H]2O[C@H](C)C[C@H](N(C)C)[C@H]2O)[C@](C)(O)C[C@@H](C)C(=O)[C@H](C)[C@@H](O)[C@]1(C)O", "values": [
      {"measurement": "outcome", "setting": "[2]", "result": "inactive"}
    ]},
    {"smiles": "Cc1ccc(C)c(O)c1", "values": [
      {"measurement": "AC50", "setting": "[3]", "result": "9.84 µM (active)"},
      {"measurement": "outcome", "setting": "[2]", "result": "inactive"}
    ]},
    {"smiles": "Cc1ccc(N)cc1O", "values": [
      {"measurement": "outcome", "setting": "[4]", "result": "inactive"}
    ]},
    {"smiles": "CCC(C)(C)C(=O)O[C@H]1C[C@@H](C)C=C2C=C[C@H](C)[C@H](CC[C@@H]3C[C@@H](O)CC(=O)O3)[C@H]21", "values": [
      {"measurement": "outcome", "setting": "[5]", "result": "inactive"},
      {"measurement": "outcome", "setting": "[6]", "result": "inactive"},
      {"measurement": "outcome", "setting": "[1]", "result": "inactive"},
      {"measurement": "outcome", "setting": "[7]", "result": "inactive"}
    ]},
    {"smiles": "CCOC(=O)COc1ccc2c(c1)CC(NCC(O)c1cccc(Cl)c1)CC2", "note": "(stereo not drawn)", "values": [
      {"measurement": "AC50", "setting": "[8]", "result": "20.1 µM (active)"},
      {"measurement": "AC50", "setting": "[5]", "result": "22.9 µM (active)"},
      {"measurement": "AC50", "setting": "[9]", "result": "4.73 µM (active)"},
      {"measurement": "AC50", "setting": "[10]", "result": "3.78 µM (active)"},
      {"measurement": "AC50", "setting": "[11]", "result": "3.68 µM (active)"},
      {"measurement": "AC50", "setting": "[7]", "result": "5.18 µM (active)"}
    ]},
    {"smiles": "CN(C)c1ccc(N=NS(=O)(=O)O)cc1", "values": [
      {"measurement": "outcome", "setting": "[12]", "result": "inactive"},
      {"measurement": "AC50", "setting": "[2]", "result": "23.8 µM (active)"}
    ]},
    {"smiles": "CCCN(C1CCN(C(=O)C2CCNCC2)CC1)[C@@H]1CCc2ccc(OC)cc2C1", "values": [
      {"measurement": "AC50", "setting": "[8]", "result": "12.1 µM (active)"},
      {"measurement": "AC50", "setting": "[9]", "result": "0.00229 µM (active)"},
      {"measurement": "outcome", "setting": "[13]", "result": "inactive"},
      {"measurement": "AC50", "setting": "[10]", "result": "0.00453 µM (active)"},
      {"measurement": "AC50", "setting": "[11]", "result": "0.00539 µM (active)"},
      {"measurement": "AC50", "setting": "[14]", "result": "8.67 µM (active)"},
      {"measurement": "AC50", "setting": "[2]", "result": "16.1 µM (active)"}
    ]},
    {"smiles": "COc1ccc2sc(C(=O)Nc3nnn[nH]3)c(OC(C)C)c2c1", "values": [
      {"measurement": "AC50", "setting": "[1]", "result": "0.187 µM (active)"}
    ]},
    {"smiles": "COc1ccc(/C=C/S(=O)(=O)NC(=O)c2ccc(C)cc2Cl)cc1", "values": [
      {"measurement": "AC50", "setting": "[15]", "result": "22.7 µM (active)"}
    ]},
    {"smiles": "COc1ccc(-n2nc(C(F)F)cc2-c2ccc(S(C)=O)cc2)cc1", "note": "(stereo not drawn)", "values": [
      {"measurement": "AC50", "setting": "[4]", "result": "11.5 µM (active)"}
    ]},
    {"smiles": "CC1=CC(=O)CC(C)(C)C1", "values": [
      {"measurement": "AC50", "setting": "[16]", "result": "18.5 µM (active)"}
    ]}
  ]
}
